Test results published in PubChem BioAssay AID1159580 (chemical genetic matrix, 2015).
Screen size: about 5,500 compounds; about 2,000 (36%) were called active. About 18% were inconclusive and are not listed. Cut-off read from the data, not from the text of the source: active = normalized growth mostly below about 0.91 (no sharp cut-off); inconclusive = no clear call, values can overlap the other calls; inactive = mostly above about 0.92. The list shows a part of the results.

Assay: chemical genetic growth profiling, strain panel (AID 1159580);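 note: tested at 20 µM; growth read once vehicle control cultures reached saturation at 30 °C; 1 = growth at the plate median or of vehicle wells; lower values mean less growth of the strain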
Details: S. cerevisiae deletion strains, growth OD
[1] = locus YAL013W, strain DEP1, hits give low values
[2] = locus YMR307W, strain GAS1, hits give low values
[3] = locus YNL128W, strain TEP1, hits give low values
[4] = locus YNL153C, strain GIM3, hits give low values
[5] = locus YNL322C, strain KRE1, hits give low values
[6] = locus YPL055C, strain LGE1, hits give low values
[7] = locus YAL040C, strain CLN3, hits give low values
[8] = locus YCL061C, strain MRC1 (second series), hits give low values
[9] = locus YDR150W, strain NUM1, hits give low values
[10] = locus YDR363W, strain ESC2, hits give low values
[11] = locus YER002W, strain NOP16, hits give low values
[12] = locus YGR229C, strain SMI1, hits give low values
[13] = locus YNL175C, strain NOP13, hits give low values
[14] = locus YNL197C, strain WHI3, hits give low values
[15] = locus YNL224C, strain SQS1, hits give low values
[16] = locus YOR083W, strain WHI5 (second series), hits give low values

Measured: normalized growth

CC1=CC(=O)C2=C(C)CC[C@@H]3[C@H](OC(=O)[C@H]3C)[C@@H]12
inactive: [1] 1 | locus YBR021W, strain FUR4, hits give low values 0.965 | locus YBR229C, strain ROT2, hits give low values 0.987 | locus YCL029C, strain bik1, hits give low values 0.975 | locus YDL035C, strain GPR1, hits give low values 0.998 | locus YDL074C, strain BRE1, hits give low values 0.986 | locus YDL101C, strain DUN1, hits give low values 0.995 | locus YDL185W, strain tfp1, hits give low values 0.978 | locus YDL192W, strain arf1, hits give low values 1.01 | locus YDR101C, strain arx1, hits give low values 0.981 | locus YDR162C, strain NBP2, hits give low values 1.01 | locus YDR318W, strain mcm21, hits give low values 1 | locus YDR388W, hits give low values 0.981 | locus YDR502C, strain sam2, hits give low values 0.983 | locus YEL061C, strain CIN8, hits give low values 0.997 | locus YER110C, hits give low values 0.979 | locus YER155C, strain BEM2, hits give low values 0.987 | locus YER167W, strain BCK2, hits give low values 0.992 | locus YGL078C, strain dbp3, hits give low values 0.977 | locus YGL086W, strain mad1, hits give low values 0.979 | locus YGL248W, strain PDE1, hits give low values 1.01 | locus YGR135W, strain pre9, hits give low values 0.997 | locus YGR252W, strain gcn5, hits give low values 1.07 | locus YHR030C, strain SLT2, hits give low values 0.99 | locus YHR079C, strain IRE1 (second series), hits give low values 0.985 | locus YHR094C, strain hxt1, hits give low values 0.991 | locus YHR129C, strain ARP1, hits give low values 0.997 | locus YHR200W, strain rpn10, hits give low values 0.998 | locus YIL066C, strain RNR3, hits give low values 0.999 | locus YIL073C, strain SPO22, hits give low values 0.99 | locus YIL125W, strain kgd1, hits give low values 0.986 | locus YIR030C, strain dcg1, hits give low values 0.985 | locus YJL095W, strain BCK1, hits give low values 1.04 | locus YJL134W, strain LCB3, hits give low values 0.992 | locus YJL168C, strain set2, hits give low values 0.984 | locus YJL187C, strain SWE1 (second series), hits give low values 1.01 | locus YJR043C, strain POL32, hits give low values 1.01 | locus YKL009W, strain mrt4, hits give low values 1 | locus YKL068W, hits give low values 0.985 | locus YKL085W, strain MDH1 (second series), hits give low values 0.995 | locus YKL085W, strain MDH1, hits give low values 0.995 | locus YKL190W, strain CNB1, hits give low values 1.01 | locus YKR001C, strain vps1, hits give low values 0.965 | locus YLR039C, strain RIC1, hits give low values 1.02 | locus YLR058C, strain SHM2, hits give low values 1 | locus YLR102C, strain apc9, hits give low values 0.981 | locus YLR262C, strain YPT6, hits give low values 1.01 | locus YLR268W, strain sec22, hits give low values 0.976 | locus YLR330W, strain CHS5, hits give low values 0.993 | locus YLR342W, strain FKS1 (second series), hits give low values 0.989 | locus YLR371W, strain rom2, hits give low values 0.959 | locus YLR418C, strain cdc73, hits give low values 1.01 | locus YML016C, strain PPZ1, hits give low values 0.99 | locus YML032C, strain rad52, hits give low values 1.01 | locus YML124C, strain tub3, hits give low values 0.989 | locus YMR078C, strain ctf18, hits give low values 1 | locus YMR223W, strain ubp8, hits give low values 1.03 | [2] 1 | locus YNL067W, strain RPL9B, hits give low values 1.02 | [3] 0.984 | [4] 1.01 | locus YNL233W, strain BNI4, hits give low values 1 | locus YNL250W, strain rad50, hits give low values 0.995 | locus YNL271C, strain bni1, hits give low values 0.984 | locus YNL298W, strain CLA4, hits give low values 0.99 | locus YNL307C, strain MCK1, hits give low values 0.971 | [5] 1 | locus YNR052C, strain pop2, hits give low values 0.996 | locus YOL012C, strain htz1 0.989 | locus YOL147C, strain pex11, hits give low values 0.987 | locus YOR061W, strain CKA2, hits give low values 0.992 | locus YOR069W, strain VPS5, hits give low values 0.986 | locus YOR136W, strain idh2, hits give low values 0.971 | locus YOR144C, strain elg1, hits give low values 0.988 | locus YOR184W, strain ser1, hits give low values 0.974 | locus YOR316C, strain cot1, hits give low values 0.984 | [6] 0.999 | locus YPR119W, strain clb2, hits give low values 1 | locus YPR141C, strain kar3, hits give low values 0.98 | locus YPR163C, strain tif3, hits give low values 0.978 | locus YPR167C, strain met16, hits give low values 1.02 | strain wtn01, hits give low values 0.971

N#CC(C#N)=Cc1ccc(O)c(O)c1
inactive: [1] 1 | [7] 1.01 | [8] 1 | [9] 0.998 | [10] 1.02 | [11] 0.992 | [12] 0.982 | locus YJR075W, strain HOC1, hits give low values 0.959 | [2] 0.988 | [13] 0.998 | [14] 0.995 | [15] 0.998 | [16] 1.03

N#C/C(=C\c1ccc(O)c(O)c1)C(=O)NCCCc1ccccc1
inactive: [7] 0.98 | [8] 1 | [9] 0.991 | [10] 1.01 | [11] 0.993 | locus YGR078C, strain PAC10, hits give low values 1 | [12] 0.941 | [2] 0.996 | [3] 0.996 | [13] 0.998 | [14] 1.01 | [15] 1 | [5] 1 | [16] 1.01 | [6] 0.991

N#CC(C#N)=Cc1cc(O)c(O)c(O)c1
inactive: [7] 0.951 | [8] 0.998 | [9] 0.988 | [10] 1 | [11] 0.996 | [12] 0.97 | locus YMR263W, strain SAP30, hits give low values 0.996 | [2] 0.995 | [3] 0.986 | [4] 0.975 | [13] 1.01 | [14] 1.01 | [15] 0.999 | [16] 0.995 | locus YPL241C, strain CIN2, hits give low values 0.999
